Rows were chosen to be rich in hits. Some 32% of all compounds tested hit in one or more screens of this group.
CYP2C19 act – increases human CYP2C19 enzyme activity; recombinant CYP2C19, luciferin-H EGE luminescence; hits give high values; 0 = fully inhibited enzyme, 1 = untreated enzyme; activation factor at 5 µM; 96,000 tested, under 10 active;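 active = activation factor of at least 2 at 5 µM in the primary screen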
Target sequence (P33261 whole entry, looked up): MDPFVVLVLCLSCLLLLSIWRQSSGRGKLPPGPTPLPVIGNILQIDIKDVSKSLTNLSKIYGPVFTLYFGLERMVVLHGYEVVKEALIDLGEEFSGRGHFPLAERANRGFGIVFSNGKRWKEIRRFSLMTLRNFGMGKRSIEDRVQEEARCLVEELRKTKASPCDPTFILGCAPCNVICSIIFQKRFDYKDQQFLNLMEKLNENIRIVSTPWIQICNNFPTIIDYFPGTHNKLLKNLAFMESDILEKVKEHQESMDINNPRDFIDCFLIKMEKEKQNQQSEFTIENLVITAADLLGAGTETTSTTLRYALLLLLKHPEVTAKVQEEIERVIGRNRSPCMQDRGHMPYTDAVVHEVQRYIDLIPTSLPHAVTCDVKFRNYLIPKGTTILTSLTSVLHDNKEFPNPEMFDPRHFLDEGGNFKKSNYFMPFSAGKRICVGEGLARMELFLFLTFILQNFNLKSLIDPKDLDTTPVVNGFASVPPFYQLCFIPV
PostGolgi ctrl – growth of the yeast control strain, post-Golgi counter-screen | efflux-deficient yeast background strain, growth absorbance A615, 16 h | inhibition, % at 10 µM | actives 5% (n = 98,000)
CYP2C19 inh – human CYP2C19 inhibition; CYP2C19 Supersomes, luciferin-H EGE luminescence, 30 min; actives 21% (n = 96,000); inhibition, % at 5 µM; P33261;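 active = CYP2C19 inhibition above a set limit at 5 µM in the primary screen, cut at about 50% in these data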
CYP2C9 inhib – human CYP2C9 inhibition; CYP2C9 Supersomes, luciferin-H conversion, luminescence; inhibition, % at 5 µM; actives 20% (n = 96,000); AID 777; P11712;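 active = blocking of liver enzyme CYP2C9 beyond about 50% at 5 µM, limit read from the data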
PostGolgi yeast – growth inhibition of a yeast mutant, post-Golgi transport screen | post-Golgi transport phenotypic cell assay | inhibition, % at 10 µM | actives 0.9% (n = 98,000) | AID 739;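 note: yeast cells grown in 1536-well plates; yeast grown about 18 h at 30C before absorbance read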
CYP2C9 act – CYP2C9 (human) activation | AID 1024 | activation factor at 5 µM | recombinant CYP2C9, luciferin-H conversion, luminescence; hits give high values; factor 1 = untreated enzyme, 0 = blocked | P11712 | actives 1.4% (n = 96,000);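 active = activation factor of 2 or more for CYP2C9 at a 5 µM dose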
Each line names hits and unclear results; the compound was inactive in the other large screens. Cut-off read from the data, not from the text of the source, unless noted: active = inhibition above about 30%; inactive = the rest.

CCn1ncc(C2=NOC(C(=O)Nc3ccc(C)cc3)C2)c1C (configuration not stated)	none
Cc1cccc(OCC(O)Cn2c(NCc3cccnc3)nc3c2c(=O)[nH]c(=O)n3C)c1 (configuration not stated)	none
FC(F)(F)c1nnc2ccc(-n3ccnc3)nn12	none
COc1ccc2cc3cc(C(=O)Nc4ccc5c(c4)OCO5)oc3nc2c1	none
CC(=O)Cc1nsc(NC(=O)c2cc(-c3ccccc3Cl)oc2C)n1	none
c1ccc(-c2nn3c(C4CCCCC4)nnc3s2)cc1	none
COc1cc2cc(C(c3nnnn3C3CCCCC3)N(C)C3CCCCC3)c(=O)[nH]c2cc1OC (configuration not stated)	CYP2C19 inh 62.4, CYP2C9 inhib 50.5
O=C(O)CCc1ccc(-c2ccc(F)cc2)n1Cc1ccco1	CYP2C19 inh 57
Nc1nc2ccc(C(=O)NC3CCCCC3)cc2s1	none
CC(N=C1NS(=O)(=O)c2ccccc21)C(=O)NCc1ccc2c(c1)OCO2 (configuration not stated)	CYP2C19 inh 58, CYP2C9 inhib 86
COc1ccc(NC(=O)CSc2nc3c(cc2C#N)CN(C)CC3)cc1	CYP2C9 inhib 65.8
COC(=O)c1c(NC(=O)Cc2cccs2)sc(C)c1C	CYP2C19 inh 62
CCN(CC)C(=O)CSc1nnc(-c2ccccc2)o1	none
O=CNC(=O)c1ccccc1C(=O)O	none
COc1ccc(N(CC(=O)Nc2ccc(S(=O)(=O)N3CCCCC3)cc2)S(C)(=O)=O)cc1OC	CYP2C9 inhib 53
COc1ccc(-c2nnc(SCC(=O)Nc3ccc4c(c3)OCCO4)n2N)cc1OC	CYP2C9 inhib 58.3
O=S(=O)(Nc1nc2ccccc2nc1NCC1CCCO1)c1cccs1 (configuration not stated)	CYP2C9 inhib 92.1
O=C(CNC(=O)c1ccco1)OCC(=O)c1cccc2ccccc12	none
Oc1oc(-c2ccccc2)nc1C=NCc1ccccc1	CYP2C19 inh 78, CYP2C9 inhib 69
Cc1cc(S(=O)(=O)N(Cc2ccccc2)Cc2ccc(N(C)C)cc2)ccc1-n1cnnn1	none (no result: CYP2C19 act, CYP2C19 inh, CYP2C9 inhib, CYP2C9 act)
Cc1cc(C(=O)COC(=O)CCC(=O)c2ccc3c(c2)OCCO3)c(C)n1Cc1ccco1	CYP2C19 inh 67, CYP2C9 inhib 68
C/C(N)=C(/C#N)C(=O)CSc1nnc(Nc2ccccc2C)s1	CYP2C19 inh 60
O=C(NCc1ccncc1)Nc1ccccc1Cl	CYP2C19 inh 89, CYP2C9 inhib 81
CCCN(C(=O)c1cccs1)c1nnc(-c2ccncc2)s1	CYP2C19 inh 99.0, CYP2C9 inhib 54.8
Cc1ccc(F)c(NC=C2C(=O)OC(C)(C)OC2=O)c1	none (no result: PostGolgi ctrl, PostGolgi yeast)
CC(C)(C)NC(=O)CSc1nnnn1C(C)(C)C	none
OC(CNCc1ccc(F)cc1)(c1ccccc1)c1ccc(F)cc1 (configuration not stated)	none
CCCn1c(SCC(=O)NC(C)(C)C)nnc1C(C)C	none
Cc1cc(C)nc(NC(=O)CSc2nn(C)c(=S)s2)n1	PostGolgi yeast 40
COCCn1nnnc1C(c1cc2ccc(C)cc2[nH]c1=O)N(Cc1ccco1)Cc1cccs1 (configuration not stated)	CYP2C9 inhib 69.7
Cc1sc2nc(C3CC3)nc(SCC(=O)N3c4ccccc4CC3C)c2c1C (configuration not stated)	CYP2C19 inh 65, CYP2C9 inhib 99
COc1ccc(CNC(=O)c2cc(-c3ccco3)on2)cc1	none
CC(=O)Nc1cc(-c2nn(CC(=O)N3CCCCC3)c(=O)c3ccccc23)ccc1N1CCOCC1	none
Cc1occc1-c1nnc(SCC(=O)NCC2CCCO2)n1C (configuration not stated)	none
O=C(c1ccccc1F)N(Cc1ccccc1)C1CCS(=O)(=O)C1 (configuration not stated)	none
COc1cccc(NC(=O)N2CCN(c3cccc(C)c3)C(C)C2)c1 (configuration not stated)	CYP2C19 inh 59
CCOC(=O)c1cccc(N2C(=O)c3ccccc3S2(=O)=O)c1	CYP2C19 inh 56, CYP2C9 inhib 68
CCn1c(-c2cc(-c3cc(OC)ccc3OC)nc3ccccc23)n[nH]c1=S	CYP2C19 inh 88.4, CYP2C9 inhib 96.9
Cn1c(=O)c2c(nc(CN3CCC(C(N)=O)CC3)n2Cc2ccccc2Cl)n(C)c1=O	none (no result: PostGolgi ctrl, PostGolgi yeast)
N#Cc1c(N2CCN(C(=O)c3ccccc3)CC2)nc(-c2ccccc2)c2c1CCCC2	CYP2C19 inh 62.0, CYP2C9 inhib 71.9, PostGolgi yeast 57.0
CCOc1ccc(C(=O)CSc2nnc(N)s2)cc1	CYP2C19 inh 58
O=C(CN1CCN(S(=O)(=O)c2cc(Cl)ccc2Cl)CC1)Nc1ccc2c(c1)OCCO2	CYP2C19 inh 54, CYP2C9 act 2.2
CCC(C)NC(=O)CSc1nc2ccsc2c(=O)n1NC(=O)c1ccccc1 (configuration not stated)	none
CCOC(=O)CSc1nc2ccccc2c(=O)n1Cc1ccco1	none
CC1CCN(c2cc(N3CCOCC3)c(F)cc2[N+](=O)[O-])CC1	none
c1ccc(Nc2nnc(SCc3cccc4ccccc34)s2)cc1	CYP2C9 act 2.1
Cc1ccc(NC(=O)CSc2nnc(CCNC(=O)OC(C)(C)C)o2)c(C)c1	PostGolgi ctrl 35
CC(C)NC(=O)C1CCCN(S(=O)(=O)c2cccs2)C1 (configuration not stated)	CYP2C19 inh 58
Cc1ccccc1NC(=O)CC1(c2ccc(N(C)C)cc2)C(=O)c2ccccc2C1=O	CYP2C19 inh 56
FC(F)C(F)(F)C(F)(F)C(F)(F)c1cc(-c2ccccc2)n[nH]1	PostGolgi ctrl 46, CYP2C19 inh 85, CYP2C9 inhib 76
O=C(NC1CC1)C1CCN(c2ccc(S(=O)(=O)N3CCOCC3)cc2Cl)CC1	CYP2C9 inhib 78
C=CCN=C(C)C1=C(O)CCC1=O	none
Clc1cccc(NCc2nnc(SCc3ccccc3)o2)c1	CYP2C19 inh 81.9, CYP2C9 inhib 83.4
Cc1ccc2[nH]c3c(=O)n(Cc4ccncc4)cnc3c2c1	CYP2C9 inhib 63.4
CCOc1cc(N2CCOCC2)c(OCC)cc1NC(=O)c1ccc(=O)n(Cc2ccccc2)n1	none (no result: PostGolgi ctrl, PostGolgi yeast)
COC(=O)c1cnn(C(=O)c2ccccc2Br)c1N	none
CC(C)c1ccc(NC(=O)NC2CCN(CC(=O)Nc3cccc4ccccc34)CC2)cc1	CYP2C19 inh 56
Cc1ccc(C(=O)OCCN2CCN(c3ncc(C(F)(F)F)cc3Cl)CC2)cc1	none
CC1(c2ccncc2)Nc2ccccc2-c2nc3ccccc3n21 (configuration not stated)	CYP2C19 inh 97, CYP2C9 inhib 90
CCCOc1nc(N)c(C#N)c(-c2ccccc2F)c1C#N	none
COc1ccc(-n2c3c(cc(C(=O)N4CCCCC4)c2=O)C(=O)CC(C)(C)C3)cc1	none
CCCC(c1nnnn1C(C)(C)CC)N(Cc1ccco1)Cc1cc2ccc(OC)cc2[nH]c1=O (configuration not stated)	none
O=C(c1cccnc1)N1CCN(C(=O)c2cccs2)CC1	none
CCCCSc1nc(NCc2ccco2)c2c3c(sc2n1)COC(C)(C)C3	none
CC(=Nc1ccc(C)c(C)c1)C1=C(O)CSC1=O	CYP2C19 inh 65.3
Cc1ccc(N=Nc2c(N)n(-c3ccccc3)[nH]c2=O)cc1	none
COc1ccc(CN(Cc2nc3ccccc3c(=O)[nH]2)C(=O)NC2CCCCC2)cc1	none
CC1(C(=O)NC23CC4CC(CC(C4)C2)C3)CC1(Cl)Cl (configuration not stated)	PostGolgi ctrl 34
Cc1ccc(CNC(=O)c2sc3nc4c(c(C(F)(F)F)c3c2N)CCC4)cc1	none
